The results in this text go back to ChEMBL document CHEMBL1157539, “Thousands of chemical starting points for antimalarial lead identification” (Nature, 2010).

For orientation: Inhibition means the relative decrease from the control value, in per cent. Lower therefore signals little suppression.

Each structure is given as a SMILES string.

Common to all, as to format: functional
Assay [1] deals with Plasmodium falciparum. Kind of assay: GSK_TCMDC: Inhibition of Plasmodium falciparum 3D7 in whole red blood cells, using parasite LDH activity as an index of growth. Test compounds present at 2uM.
In assay [2] the test system is Plasmodium falciparum. Kind of assay: GSK_TCMDC: Inhibition of Plasmodium falciparum Dd2 in whole red blood cells, using parasite LDH activity as an index of growth. Test compounds present at 2uM.
The next assay relates to HepG2. The experiment in a line: GSK_TCMDC: Percent inhibition of human HepG2 cell line. Test compounds present at 10uM.

As for `Cl.O=C(CCc1ccccc1)N[C@H](Cc1c[nH]c2ccccc12)C(=O)N1CCC(NCc2ccc3c(c2)Cc2ccccc2-3)CC1`, the Inhibition in the assay on Plasmodium falciparum [1] came out at 92%; with Plasmodium falciparum [2] it was 8%; with HepG2 it was 53%.
With `COc1cccc(C(=O)Nc2nonc2-c2ccc(OC)c(OC)c2)c1`, the results for the Inhibition with Plasmodium falciparum [1], in the assay with Plasmodium falciparum [2] and in the assay with HepG2 were 97%, 50% and 7%, respectively.
On to `CCc1ccc(N2C(N)=NC(N)=NC2(C)C)cc1.Cl`, for which the Inhibition is reported as 94% with Plasmodium falciparum [1], 0% with Plasmodium falciparum [2] and 51% with HepG2.
As for `CCCCNC(=O)c1[nH]c2c(NC(=O)COc3ccccc3)cccc2c1-c1cccc(NC(=O)C(N)CO)c1` (stereo not given), the Inhibition was found to be 87% in the assay with Plasmodium falciparum [1], 0% in the assay on Plasmodium falciparum [2] and 11% with HepG2.
Taken in the same sequence, the figures for `COc1ccc(NC(=O)[C@H](CC(C)C)Nc2cc(C)nc(NCc3ccccc3C)n2)cc1.O=C(O)C(F)(F)F` were 100%, 78% and 12%.
Take `O=C(O)C(F)(F)F.OCCN1CCN(Cc2ccc(-c3ccc(-c4nc5ccccc5[nH]4)cc3)cc2)CC1`: the Inhibition is 100% in the assay on Plasmodium falciparum [1], 58% with Plasmodium falciparum [2] and 6% in the assay on HepG2.
Take `CCCCCCCN1CCC(CC(=O)Nc2ccnc3ccc(OC)cc23)CC1`: the Inhibition was 97% in the assay with Plasmodium falciparum [1], 52% in the assay with Plasmodium falciparum [2] and 15% in the assay on HepG2.
On to `Cc1cc(=NN=Cc2ccccc2F)c2cc(F)ccc2[nH]1`, for which the Inhibition worked out at 100% in the assay with Plasmodium falciparum [1], 97% in the assay with Plasmodium falciparum [2] and 9% with HepG2.
In the case of `Cc1ccc2sc(N(CCCn3ccnc3)C(=O)c3ccco3)nc2c1C.Cl`, the values for the Inhibition in the assay with Plasmodium falciparum [1], in the assay on Plasmodium falciparum [2] and in the assay with HepG2 were 93%, 98% and 9%, respectively.
Taken in the same sequence, the figures for `CCCCN(CCCC)CCNC(=O)c1cccc(NC(=O)N2CCc3cc(SC)c(C(F)(F)F)cc32)c1` were 96%, 32% and 15%.
On the same counts, the results for `O=C(Nc1cccc(N2CCC(NCc3cnn(-c4cccc(F)c4)c3)CC2)c1)c1ccncc1` are 84%, 40% and 50%.
For the compound `O=C(Nc1nccs1)c1cc(-c2cccnc2)nc2ccc(Br)cc12`, the figures for the Inhibition in the assay on Plasmodium falciparum [1], in the assay with Plasmodium falciparum [2] and in the assay with HepG2 were 100%, 79% and 7%, respectively.
As to `CSc1ccccc1NC(=S)NC1CCN(CCCCCNC(=O)/C=C/c2ccc(Cl)c(Cl)c2)CC1`, the figures for the Inhibition with Plasmodium falciparum [1], in the assay with Plasmodium falciparum [2] and in the assay with HepG2 were 98%, 27% and 19%, respectively.
Taken in the same sequence, the figures for `Cc1cccc2nc(-c3ccc(-c4ccc(C(=O)NCCN5CCCC5)cc4)s3)[nH]c12` were 100%, 13% and 20%.
`CCCCN(CCCC)CCCCNc1c2ccc(Cl)cc2nc2ccc(OC)cc12.Cl`: the figures for the Inhibition with Plasmodium falciparum [1], in the assay with Plasmodium falciparum [2] and with HepG2 were 100%, 96% and 68%, respectively.
On the same counts, the results for `COc1ccccc1CNC(=O)c1cc(C2CC2)nc2c1cnn2C(C)C` are 94%, 92% and 47%.
With `Cc1cccc2nc(-c3cccc(-c4cccc(NC(=O)Nc5ccccc5)c4)c3)[nH]c12`, the Inhibition in the assay with Plasmodium falciparum [1] is listed as 100%; in the assay on Plasmodium falciparum [2], 64%; in the assay on HepG2, 8%.
Taken in the same sequence, the figures for `ON=C1CCc2cc(-c3cc(-c4ccc(OC5CCNCC5)cc4)oc3-c3ccncc3)ccc21` were 100%, 99% and 34%.
`COc1ccc(-n2nc(C(=O)NCc3ccccc3OC)c3ccccc3c2=O)cc1`: the figures for the Inhibition in the assay on Plasmodium falciparum [1], in the assay with Plasmodium falciparum [2] and with HepG2 were 100%, 94% and 2%, respectively.
On the same counts, the results for `CN1CCN(CCCN(Cc2cccc(-c3ccc(CNCCc4ccccc4)cc3)c2)C(=O)c2cccs2)CC1.O=C(O)C(F)(F)F` are 100%, 97% and 86%.
Regarding `CC(C)CC(C)NC(=O)C1Cc2c([nH]c3cc(Cl)ccc23)C2(CCN(CCc3ccccc3)CC2)N1` (stereo not given), the values for the Inhibition in the assay on Plasmodium falciparum [1], with Plasmodium falciparum [2] and in the assay on HepG2 were 95%, 65% and 15%, respectively.
Turning to `CC(C)(CNCc1ccc(C(F)(F)F)cc1)c1nc(-c2ccnc(N)n2)c(-c2ccc(Cl)c(O)c2)[nH]1.Cl`, the Inhibition turned out to be 100% in the assay on Plasmodium falciparum [1], 37% in the assay with Plasmodium falciparum [2] and 32% in the assay with HepG2.
Taken in the same sequence, the figures for `CCCCCc1cc(O)c2c(c1)OC(C)(C)C=C2C1=CCN(Cc2ccsc2)CC1` were 98%, 48% and 20%.
On the same counts, the results for `COc1ccc(Br)cc1/C=C/C(=O)Nc1ccc(C2CCCN(C)C2)cc1.O=CO` (stereo not given) are 100%, 35% and 18%.
Consider `COc1ccc2nccc(CCN3CC(O)C(CNCc4ccc5c(n4)NC(=O)CS5)C3)c2n1.Cl` (stereo not given), for which the Inhibition is given as 86% with Plasmodium falciparum [1], 26% with Plasmodium falciparum [2] and 4% with HepG2.
On the same counts, the results for `CO/C(=C\C=C\c1cc2cc(Cl)c(Cl)cc2[nH]1)C(=O)NCCCN1CCN(c2cccc(Cl)c2)CC1` are 100%, 77% and 58%.
On the same counts, the results for `NC(=O)C1Cc2ccccc2CN1CC(=O)Nc1ccccc1Sc1ccccc1` (stereo not given) are 100%, 99% and 5%.
Consider `O=C(NC1CC1)c1ccc(N2CCC(Oc3ccc(F)cc3)CC2)nc1`, for which the Inhibition in the assay on Plasmodium falciparum [1] stood at 89%; in the assay with Plasmodium falciparum [2] it was 79%; in the assay on HepG2, 0%.
Consider `O=C1C(c2ccccc2)=C(Nc2ccc(OC(F)(F)F)cc2)c2ccccc21`, for which the Inhibition in the assay with Plasmodium falciparum [1] stood at 96%; with Plasmodium falciparum [2], 96%; in the assay with HepG2 it was 18%.
On to `COC(=O)c1ccc(OCC(C)NCC(O)c2cccc(C(F)(F)F)c2)cc1.O=C(O)/C=C/C(=O)O` (stereo not given), for which the Inhibition turned out to be 94% in the assay with Plasmodium falciparum [1], 81% in the assay with Plasmodium falciparum [2] and 6% in the assay on HepG2.
